Reference: PubChem BioAssay (NCATS)
Results filed as inconclusive are left out. Calls of active or inactive are those of the source. The call rests on the fitted dose curve; in most records, active means well fitted curve in the direction sought with a large enough effect; inconclusive means small, poorly fitted or top-dose-only effect, or another doubt; inactive means no such curve, though single readings can be large; an effect the other way counts as inactive or inconclusive.

Assays:
[1] = molecular target: ATP-dependent 6-phosphofructokinase (Trypanosoma brucei brucei) (UniProt O15648); assay: qHTS Assay to Find Inhibitors of T. brucei phosphofructokinase: hit validation (AID 492961);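 further: luminescence reports ADP formed as PFK phosphorylates fructose-6-phosphate with ATP; on the % scale 0 is the no-effect control and ±100 the full control effect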
Chain of ATP-dependent 6-phosphofructokinase (Trypanosoma brucei brucei) (O15648 whole entry, looked up): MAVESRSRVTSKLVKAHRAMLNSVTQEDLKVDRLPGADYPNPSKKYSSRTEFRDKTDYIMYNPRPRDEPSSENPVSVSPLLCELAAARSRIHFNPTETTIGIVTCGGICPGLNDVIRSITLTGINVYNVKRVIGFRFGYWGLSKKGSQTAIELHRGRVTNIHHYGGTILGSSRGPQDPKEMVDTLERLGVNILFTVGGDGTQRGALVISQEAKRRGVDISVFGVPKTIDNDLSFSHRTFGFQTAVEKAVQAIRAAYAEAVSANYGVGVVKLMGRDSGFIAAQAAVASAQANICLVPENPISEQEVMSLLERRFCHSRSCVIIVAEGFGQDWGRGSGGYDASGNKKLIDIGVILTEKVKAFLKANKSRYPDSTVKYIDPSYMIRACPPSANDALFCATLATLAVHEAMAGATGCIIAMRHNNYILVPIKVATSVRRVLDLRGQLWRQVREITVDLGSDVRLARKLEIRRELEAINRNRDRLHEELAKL
Summary of the method: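 PFK 1.25 nM, F6P 0.5 mM, ATP 0.1 mM, MgCl2 5 mM, 0.1 M TEA pH 8.0, Tween20 0.01%, BSA 0.1%; 45 min RT. ADP-Glo two-step detection, luminescence. qHTS titration; curve fitting with curve-class categorization.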

[2] = qHTS profiling for inhibitors of Plasmodium falciparum proliferation (AID 504749);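 further: 0% = DMSO vehicle and full inhibition = artemisinin control; nearly all actives have a fitted effect of over 60% in size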; conditions: P. falciparum in erythrocytes, SYBR Green DNA, 72 h, at 28.7 µM (top of the series)
Summary of the method: (§1)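 P. falciparum-infected erythrocytes (0.3% parasitemia, 2.5% hematocrit final) were exposed to compounds for 72 h at 37 C in 5% CO2, then lysed with SYBR Green buffer overnight at room temperature; parasite DNA fluorescence was normalized to artemisinin and DMSO controls.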

[3] = system: 3D7; assay: as above; conditions: P. falciparum in erythrocytes, SYBR Green DNA, 72 h; series mostly up to 28.7 µM
Summary of the method: as §1

[4] = system: AA1029; assay: as above; conditions: P. falciparum in erythrocytes, SYBR Green DNA, 72 h; series mostly up to 28.7 µM
Summary of the method: as §1

[5] = system: AS120; assay: as above; conditions: P. falciparum in erythrocytes, SYBR Green DNA, 72 h; series mostly up to 28.7 µM
Summary of the method: as §1

[6] = system: ATS189; assay: as above; conditions: P. falciparum in erythrocytes, SYBR Green DNA, 72 h; series mostly up to 28.7 µM
Summary of the method: as §1

[7] = system: CP185; assay: as above; conditions: P. falciparum in erythrocytes, SYBR Green DNA, 72 h; series mostly up to 28.7 µM
Summary of the method: as §1

[8] = system: CP191; assay: as above; conditions: P. falciparum in erythrocytes, SYBR Green DNA, 72 h; series mostly up to 28.7 µM
Summary of the method: as §1

[9] = system: CP194; assay: as above; conditions: P. falciparum in erythrocytes, SYBR Green DNA, 72 h; series mostly up to 28.7 µM
Summary of the method: as §1

[10] = system: CP217; assay: as above; conditions: P. falciparum in erythrocytes, SYBR Green DNA, 72 h; series mostly up to 28.7 µM
Summary of the method: as §1

[11] = system: CP237; assay: as above; conditions: P. falciparum in erythrocytes, SYBR Green DNA, 72 h; series mostly up to 28.7 µM
Summary of the method: as §1

[12] = system: CP238; assay: as above; conditions: P. falciparum in erythrocytes, SYBR Green DNA, 72 h; series mostly up to 28.7 µM
Summary of the method: as §1

[13] = system: CP252; assay: as above; conditions: P. falciparum in erythrocytes, SYBR Green DNA, 72 h; series mostly up to 28.7 µM
Summary of the method: as §1

[14] = system: CP265; assay: as above; conditions: P. falciparum in erythrocytes, SYBR Green DNA, 72 h; series mostly up to 28.7 µM
Summary of the method: as §1

[15] = system: CP286; assay: as above; conditions: P. falciparum in erythrocytes, SYBR Green DNA, 72 h; series mostly up to 28.7 µM
Summary of the method: as §1

[16] = system: DFO2036; assay: as above; conditions: P. falciparum in erythrocytes, SYBR Green DNA, 72 h; series mostly up to 28.7 µM
Summary of the method: as §1

[17] = system: DIV30; assay: as above; conditions: P. falciparum in erythrocytes, SYBR Green DNA, 72 h; series mostly up to 28.7 µM
Summary of the method: as §1

[18] = system: Dd2; assay: as above; conditions: P. falciparum in erythrocytes, SYBR Green DNA, 72 h; series mostly up to 28.7 µM
Summary of the method: as §1

[19] = system: N140; assay: as above; conditions: P. falciparum in erythrocytes, SYBR Green DNA, 72 h; series mostly up to 28.7 µM
Summary of the method: as §1

[20] = system: P94_40; assay: as above; conditions: P. falciparum in erythrocytes, SYBR Green DNA, 72 h; series mostly up to 28.7 µM
Summary of the method: as §1

C[C@H]1OC(OC2C(O)[C@@H](O)C(OC3C(O)[C@@H](O)C(O)O[C@@H]3CO)O[C@@H]2CO)[C@H](O)C(O)C1N[C@H]1C=C(CO)[C@@H](O)[C@H](O)C1O (stereo not given in full)
inactive: Potency [1] | activity, negative = inhibition ([2]; parasite line A) -6.96% | activity, negative = inhibition ([2]; parasite line B) 11.4% | Potency [3] | Potency [4] | Potency [5] | Potency [6] | Potency [7] | Potency [8] | Potency [9] | Potency [10] | Potency [11] | Potency [12] | Potency [13] | Potency [14] | Potency [15] | Potency [16] | Potency [17] | Potency [18] | Potency [19] | Potency [20]

Cc1ccc(/C=C2/C(=O)C3(C)CCC2C3(C)C)cc1 (stereo not given)
inactive: Potency [1] | activity, negative = inhibition ([2]; parasite line A) 14.8% | activity, negative = inhibition ([2]; parasite line B) 12% | Potency [3] | Potency [4] | Potency [5] | Potency [6] | Potency [7] | Potency [8] | Potency [9] | Potency [10] | Potency [11] | Potency [12] | Potency [13] | Potency [14] | Potency [15] | Potency [16] | Potency [17] | Potency [18] | Potency [19] | Potency [20]

C[S+](C)CC[C@H](N)C(=O)O
inactive: Potency [1] | activity, negative = inhibition ([2]; parasite line A) 2.14% | activity, negative = inhibition ([2]; parasite line B) 12.4% | Potency [3] | Potency [4] | Potency [5] | Potency [6] | Potency [7] | Potency [8] | Potency [9] | Potency [10] | Potency [11] | Potency [12] | Potency [13] | Potency [14] | Potency [15] | Potency [16] | Potency [17] | Potency [18] | Potency [19] | Potency [20]

OCC1O[C@H](Oc2ccc(O)cc2)C(O)C(O)C1O (stereo not given in full)
inactive: Potency [1] | activity, negative = inhibition ([2]; parasite line A) -4.75% | activity, negative = inhibition ([2]; parasite line B) 1.5% | Potency [3] | Potency [4] | Potency [5] | Potency [6] | Potency [7] | Potency [8] | Potency [9] | Potency [10] | Potency [11] | Potency [12] | Potency [13] | Potency [14] | Potency [15] | Potency [16] | Potency [17] | Potency [18] | Potency [19] | Potency [20]

CC1OC(OCC2OC(Oc3c(-c4ccc(OCCO)c(OCCO)c4)oc4cc(OCCO)cc(O)c4c3=O)C(O)C(O)C2O)[C@@H](O)C(O)C1O (stereo not given in full)
inactive: Potency [1] | activity, negative = inhibition ([2]; parasite line A) -11% | activity, negative = inhibition ([2]; parasite line B) 4.27% | Potency [3] | Potency [4] | Potency [5] | Potency [6] | Potency [7] | Potency [8] | Potency [9] | Potency [10] | Potency [11] | Potency [12] | Potency [13] | Potency [14] | Potency [15] | Potency [16] | Potency [17] | Potency [18] | Potency [19] | Potency [20]
